# Measured values from PubChem BioAssay AID371 (SRMLSC, 2006).
# Out of some 3,300 compounds screened, about 280 (8.5%) were called active. Many of the other results were omitted from the sample, so actives are more common in it than they were. Unmarked numbers belong to inactive results.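 How the source made its calls: active means mean growth inhibition over the two runs of 50% or more; inactive means mean growth inhibition under 50%.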
# Test: A549 NSCLC cell proliferation inhibitors – ATP luminescence, human non-small cell lung line, primary screen (AID 371);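 further: compound exposure lasted 72 h before the ATP read; 0% = untreated cell signal and 100% = no luminescence left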
# Settings: at 10 µM, active compounds read high
row,SMILES,growth inhibition
1,COC(=O)c1cc(S(=O)(=O)N2CCOCC2)c(N2CCOCC2)cc1N1CCOCC1,8.19%
2,CN=C(c1ccco1)n1c(=S)nc(-c2ccco2)n(C)c1=S,5.55%
3,N#C/C(C(=O)NCc1ccco1)=C1/SC(Cc2ccc(Cl)cc2)C(=O)N1c1ccccc1 (centres undefined),5.74%
4,Cn1c(NCCN2CCCCC2)cc(=O)n(C)c1=O,-1.36%
5,N#CC1=C(N)N(c2ccccc2)C(c2ccccc2)C1(C#N)C#N (centres undefined),21.4%
6,CC1(C)NC(=O)N(CC(O)Cn2nnc3ccccc32)C1=O (centres undefined),8.44%
7,COc1ccc(C2/C(=C(/O)c3cnn(-c4ccccc4)c3C)C(=O)C(=O)N2CCN(C)C)cc1OC (centres undefined),7.72%
8,CCSc1nc(N)c(C#N)c(-c2ccccc2Cl)c1C#N,3.11%
9,COc1ccc2c(c1)[nH]c1c(=O)n(CC3CCCO3)cnc12 (centres undefined),8.24%
10,COC(=O)C(NC(C)=O)(Nc1ccc(Br)cc1)C(=O)OC,36.9%
11,Cc1cn([C@H]2C[C@H](N=[N+]=[N-])[C@@H](CO)O2)c(=O)[nH]c1=O,7.02%
12,CCOc1ccc(C2C(C#N)=C(N)Oc3cc(C)n(CCN4CCOCC4)c(=O)c32)cc1OCC (centres undefined),1.16%
13,COc1ccc(Cn2ccnc2)cc1Br,7.92%
14,Oc1c(Cl)cc(Cl)cc1Sc1cc(Cl)cc(Cl)c1O,82.9% (active)
15,Fc1ccc2[nH]c3c(N4CCN(C5CCCCC5)CC4)ncnc3c2c1,86% (active)
16,COc1cccc(NC(=O)CSC2=C(C#N)C(c3ccco3)C3=C(CCCC3=O)N2)c1 (centres undefined),60.1% (active)
17,Nc1nnnn1/N=C/c1ccccn1,3.3%
18,CCCCSc1nc(N)c(C#N)c(-c2cccs2)c1C#N,40.8%
19,CCSc1nnc(NC(=O)NC(CC)(C(F)(F)F)C(F)(F)F)s1,82.1% (active)
20,CC1(C)Cc2c(c(N3CCOCC3)nc3snc(Br)c23)CO1,16%
21,CCOc1cccc(-c2nnc3sc(C4CCCCC4)nn23)c1,79% (active)
22,N#Cc1nc(COc2ccc(Br)cc2)oc1NCCN1CCOCC1,13.4%
23,CCC(NC(=O)Nc1nccs1)(C(F)(F)F)C(F)(F)F,2.27%
24,Nc1nnc(-c2cccc(Cl)c2Cl)c(N)n1,14.4%
25,O=C(Nc1ccc2c(c1)OCCO2)c1ccc(Br)o1,19.2%

row,SMILES,growth inhibition
1,Cc1cccc(N2C(=O)CC(N3CCN(Cc4ccc(Cl)cc4)CC3)C2=O)c1 (centres undefined),-1.79%
2,CCCCOC(=O)C(C)c1c(C)[nH]c(=S)[nH]c1=O (centres undefined),5.11%
3,Cc1nnc2n(-c3ccccc3)c(=O)c3c4c(sc3n12)CC(C)CC4 (centres undefined),12.7%
4,CCN1CCc2c(C#N)c(N3CCCCC3)nc(NCc3ccccc3)c2C1,88.8% (active)
5,C=CCOC(=O)C(C#N)c1nc2ccccc2nc1N1CCC(C(=O)OCC)CC1 (centres undefined),45.6%
6,C=C(C)CN(CC)CCC(=O)Nc1ccc(OC)cc1OC,4.6%
7,Nc1nnnn1N=C1CCCCC1,-2.31%
8,COc1cccc(NC(=O)C2CC(=O)n3cnnc3S2)c1 (centres undefined),-2.07%
9,CCOc1ccc(N=C2C(=O)N(CN3CCOCC3)c3ccccc32)cc1,20.3%
10,O=C(O)c1cc2n(n1)C(C(F)(F)F)CC(c1ccccc1)N2 (centres undefined),-0.01%
11,Clc1ccc(-c2nnc3sc(Cc4cccs4)nn23)cc1,15%
12,Cn1c(=O)c2c(nc(NCc3ccc4c(c3)OCO4)n2Cc2ccccc2Cl)n(C)c1=O,20.1%
13,CN(C)CCCN1c2ccccc2Sc2ccccc21,29.4%
14,COc1cc(Cn2ccnc2)c(OC)cc1Cn1ccnc1,1%
15,CCOC(=O)CC1=C(C(=O)OCC)C(c2ccc(OC)c(OC)c2)C(C#N)=C(N)O1 (centres undefined),-2.02%
16,CC(C)OC(=O)[C@H]1[C@H](c2ccc(Cl)cc2)[C@@](C#N)(C(N)=O)[C@@H]2C=CC(C(N)=O)=CN21,6.9%
17,CCc1cn([C@H]2C[C@H](O)[C@@H](CO)O2)c(=O)[nH]c1=O,29.9%
18,COC(=O)C1=C(N)Oc2cc(C)oc(=O)c2C1c1ccncc1 (centres undefined),-1.55%
19,Cc1c(NC(=O)c2coc(=O)c(Br)c2)c(=O)n(-c2ccccc2)n1C,80.5% (active)
20,CC1(C)Cc2c(c(-c3ccco3)[nH]c(=O)c2C#N)CS1,0.57%
21,CCOC(=O)c1c(C(F)(F)C(F)(F)C(F)(F)C(F)(F)F)n[nH]c1C,91.1% (active)
22,CCCCCCCCCCCCCCCC(O)C(N)CO (centres undefined),94.3% (active)
23,COc1nnnc2c1sc1nc(N3CCOCC3)c3c(c12)CC(C)(C)OC3,-0.53%
24,Cc1cc(SCCC(=O)O)nc2ccccc12,-1.53%
